Bioassay records (PubChem BioAssay)
NS3h inh CB: HCV NS3 helicase inhibitors, primary screen, biochemical, fluorescence polarization, ChemBridge library; Hepatitis C virus NS3 helicase; 1.6% of 16,000 active; NS3h Cy5-dT15 DNA binding; AID 687043, 2013; inhibition, % at 100 µM;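 active = inhibition above the average over every tested compound plus 3 SD, cut at about 40% in these data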
Cy5 interf NS3h: Cy5 fluorescence quenchers or enhancers, artefact control for HCV NS3 helicase inhibitor project, biochemical, ChemBridge library, Cy5 readout | Cy5-dT15 DNA with NS3h, fluorescence interference; actives lie on both sides; signal over control mean, under 1 quenches | AID 720488, 2013 | 6% of 16,000 active | fluorescence interference ratio at 100 µM;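 active = compound fluorescence over control fluorescence at most 0.8, a quencher, or at least a set upper limit, an enhancer; inactive = ratio between 0.8 and the set upper limit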
* marks the source's active call; other numbers are inactive results. Hits are enriched below; roughly 6.9% of the tested compounds scored in any of these assays.

O=C(Nc1ccccc1F)c1ccc2nccnc2c1 was read as NS3h inh CB -0.9 and Cy5 interf NS3h 1.03.
`CCOC(=O)c1cnn2c(C)cc(-c3ccc(OC)cc3)nc12` gave NS3h inh CB 3.7 and Cy5 interf NS3h 0.975.
CCCCOc1cccc(C(=O)N2CCN(c3ccc([N+](=O)[O-])cc3)CC2)c1 was read as NS3h inh CB 9.8 and Cy5 interf NS3h 0.918.
`COC(=O)CCC(=O)Nc1c(C)cc(C)cc1C` gave NS3h inh CB 1.6 and Cy5 interf NS3h 1.02.
Screening C=CCc1ccccc1OCCOc1c(Br)cc(C=C2C(=O)NC(=S)NC2=O)cc1OC returned NS3h inh CB 17.5 and Cy5 interf NS3h 0.954.
`O=C1NC(=O)N(c2ccc(I)cc2)C(=O)/C1=C\C=C\c1ccco1` gave NS3h inh CB 21.3 and Cy5 interf NS3h 0.766*.
Screening O=C1NC(=O)N(c2ccccc2)C(=O)/C1=C\c1ccc(OCc2ccccc2F)cc1 returned NS3h inh CB 10.9 and Cy5 interf NS3h 1.1.
CCN1C(=O)/C(=C\c2ccco2)SC1=S was read as NS3h inh CB 18.1 and Cy5 interf NS3h 1.11.
`CC12CC3CC(C)(C1)CC(CNC(=O)COc1ccccc1)(C3)C2` gave NS3h inh CB 17.7 and Cy5 interf NS3h 0.699*.
`O=C(O)CN=Cc1c(O)[nH]c2ccccc12` gave NS3h inh CB -3.0 and Cy5 interf NS3h 0.931.
`C=CCOc1c(Br)cc(/C=C2\C(=O)NC(=O)N(c3ccc(Cl)cc3)C2=O)cc1OC` gave NS3h inh CB 16.4 and Cy5 interf NS3h 1.09.
`COC(=O)C1=C(O)/C(=C/c2cc(C)n(-c3ccccc3C(F)(F)F)c2C)N=C1C` gave NS3h inh CB 4.1 and Cy5 interf NS3h 1.
`O=C1c2cccc3cccc(c23)C(=O)N1/N=C\c1cccc([N+](=O)[O-])c1` gave NS3h inh CB -8.2 and Cy5 interf NS3h 0.742*.
CC1(C)C(c2ccccc2)=[N+]([O-])C2(CCCCC/C2=N/NC(N)=O)N1O (stereo not drawn) was read as NS3h inh CB -7.1 and Cy5 interf NS3h 1.11.
Screening O=C(N/N=C\c1cccs1)/C(=C\c1cccs1)NC(=O)c1ccccc1 returned NS3h inh CB 18.5 and Cy5 interf NS3h 1.09.
CN(C)c1ccc(-c2nc3cc(NC(=S)NC(=O)c4ccco4)ccc3o2)cc1 was read as NS3h inh CB -5.2 and Cy5 interf NS3h 1.03.
CCCOc1ccc(C(=O)Nc2ccccc2C(=O)OC)cc1 was read as NS3h inh CB 13.3 and Cy5 interf NS3h 0.703*.
Screening O=C(O)CN(c1ccccc1)S(=O)(=O)c1ccccc1[N+](=O)[O-] returned NS3h inh CB 2.0 and Cy5 interf NS3h 1.03.
`Cc1cccc(OCCOc2ccccc2/C=C2/SC(=S)N(C)C2=O)c1` gave NS3h inh CB -0.3 and Cy5 interf NS3h 1.13.
COC(=O)c1ccc(C(=O)OC)c(NC(=O)Cc2ccccc2[N+](=O)[O-])c1 was read as NS3h inh CB 10.5 and Cy5 interf NS3h 0.776*.
Nc1ccc(C(=O)NCCNCCNC(=O)c2ccc(N)cc2)cc1 was read as NS3h inh CB 14.7 and Cy5 interf NS3h 0.801*.
O=C(Oc1ccc(Oc2ccccc2)cc1)c1ccc(Br)o1 was read as NS3h inh CB 10.0 and Cy5 interf NS3h 1.22*.
For COc1cccc(CN2CCN(S(C)(=O)=O)CC2)c1 the results were NS3h inh CB 4.0 and Cy5 interf NS3h 0.77*.
Screening COc1ccccc1N1CCN(C(=O)c2c(Cl)cccc2Cl)CC1 returned NS3h inh CB 1.8 and Cy5 interf NS3h 1.03.
Screening CCCCOc1ccc(NC(=O)CCSc2nccn2C)cc1 returned NS3h inh CB 14.1 and Cy5 interf NS3h 0.69*.
`CC(=O)Nc1cc(-c2nc3ccccc3s2)ccc1Cl` gave NS3h inh CB 7.7 and Cy5 interf NS3h 0.737*.
Cc1ccccc1N(CC(=O)NC(C)(C)C)S(C)(=O)=O was read as NS3h inh CB 5.3 and Cy5 interf NS3h 1.1.
`O=C(Nc1ccccc1)Nc1nnc(CSCc2ccc(F)cc2)s1` gave NS3h inh CB 6.0 and Cy5 interf NS3h 1.01.
For COCCNC(=O)CN(c1ccc(C)cc1)S(=O)(=O)c1ccc(SC)cc1 the results were NS3h inh CB 4.2 and Cy5 interf NS3h 0.923.
O=C(O)CCN1C(=O)/C(=C/c2cccc(OCc3ccccc3)c2)SC1=S was read as NS3h inh CB 17.9 and Cy5 interf NS3h 1.1.
For CC1(C)SSC(=O)C1NC(=O)c1ccccc1 (stereo not drawn) the results were NS3h inh CB 12.0 and Cy5 interf NS3h 0.993.
`CCC(C)NCC(O)Cn1c2ccc(Cl)cc2c2cc(Cl)ccc21` (stereo not drawn) gave NS3h inh CB 5.4 and Cy5 interf NS3h 0.773*.
O=C1C(=C2c3ccccc3C(=O)C2C2c3ccccc3Oc3ccccc32)C(=O)c2ccccc21 (stereo not drawn) was read as NS3h inh CB -2.5 and Cy5 interf NS3h 0.796*.
Cc1ccccc1NC(=O)c1c(NC(=O)C(Cl)(Cl)Cl)sc2c1CCC2 was read as NS3h inh CB 13.0 and Cy5 interf NS3h 0.681*.
For Cc1cc(Br)cc(C)c1NC(=O)COc1ccccc1 the results were NS3h inh CB 19.9 and Cy5 interf NS3h 1.01.
CCOC(=O)c1c(-c2ccccc2)oc2cc(Br)c(OCC(=O)C(C)(C)C)cc12 was read as NS3h inh CB 7.0 and Cy5 interf NS3h 0.936.
Screening Cc1ccc(C(=O)Nc2c(C(=O)Nc3ccccc3)cnn2-c2ccccc2)cc1 returned NS3h inh CB 12.0 and Cy5 interf NS3h 0.927.
`Cc1ccc(N2C(=O)CC(NC3CCN(Cc4ccccc4)CC3)C2=O)cc1` (stereo not drawn) gave NS3h inh CB 10.0 and Cy5 interf NS3h 1.31*.
CN=C(NOCc1ccccc1)c1nonc1N was read as NS3h inh CB -6.1 and Cy5 interf NS3h 0.924.
`CCOC(=O)Cc1cc(-c2ccccc2)nc2ccc3ccccc3c12` gave NS3h inh CB 2.5 and Cy5 interf NS3h 1.02.
Screening c1ccc(Nc2ccc3nc4ccccc4nc3c2)cc1 returned NS3h inh CB 15.2 and Cy5 interf NS3h 0.551*.
`Cc1ccccc1NC(=O)C(=O)NCc1ccc(Cl)cc1` gave NS3h inh CB 7.0 and Cy5 interf NS3h 1.06.
For COc1cc(NC(=O)COc2ccc3ccccc3c2)cc(OC)c1 the results were NS3h inh CB 18.2 and Cy5 interf NS3h 1.07.
O=C1NN(c2ccccc2)C(=O)/C1=C/c1ccc(-c2ccc(F)cc2)o1 was read as NS3h inh CB 7.3 and Cy5 interf NS3h 0.985.
Cc1cccc(C)c1NC(=O)c1ccc(I)cc1 was read as NS3h inh CB 14.2 and Cy5 interf NS3h 0.888.
O=C1C(=O)N(c2ncc(S(=O)(=O)c3ccc([N+](=O)[O-])cc3)s2)C(c2ccc(F)cc2)C1=C(O)c1ccc(Cl)cc1 (stereo not drawn) was read as NS3h inh CB 12.0 and Cy5 interf NS3h 0.865.
`O=C(Nc1ccc2nn(-c3ccccc3)nc2c1)C(Cl)(Cl)Cl` gave NS3h inh CB 2.2 and Cy5 interf NS3h 0.689*.
For CCc1ncc(C(O)c2ccccc2OC)n1C (stereo not drawn) the results were NS3h inh CB -8.6 and Cy5 interf NS3h 0.901.
O=C1C=C(Nc2ccccc2)C(=O)N1c1ccccc1Cl was read as NS3h inh CB 11.1 and Cy5 interf NS3h 1.02.
